Our source for the AC50 and outcome values is PubChem BioAssay (EPA / NIEHS).

Each structure is given as a SMILES string. Inconclusive results are not listed. Activity calls are given as the source filed them. Rule for the calls: active = hit-call score of the fitted dose curve at least 0.9, where 1 is the maximum; inconclusive = response in the unintended direction; inactive = score below 0.9.

Chain of Metabotropic glutamate receptor 1 (Rattus norvegicus) (P23385 whole entry, looked up): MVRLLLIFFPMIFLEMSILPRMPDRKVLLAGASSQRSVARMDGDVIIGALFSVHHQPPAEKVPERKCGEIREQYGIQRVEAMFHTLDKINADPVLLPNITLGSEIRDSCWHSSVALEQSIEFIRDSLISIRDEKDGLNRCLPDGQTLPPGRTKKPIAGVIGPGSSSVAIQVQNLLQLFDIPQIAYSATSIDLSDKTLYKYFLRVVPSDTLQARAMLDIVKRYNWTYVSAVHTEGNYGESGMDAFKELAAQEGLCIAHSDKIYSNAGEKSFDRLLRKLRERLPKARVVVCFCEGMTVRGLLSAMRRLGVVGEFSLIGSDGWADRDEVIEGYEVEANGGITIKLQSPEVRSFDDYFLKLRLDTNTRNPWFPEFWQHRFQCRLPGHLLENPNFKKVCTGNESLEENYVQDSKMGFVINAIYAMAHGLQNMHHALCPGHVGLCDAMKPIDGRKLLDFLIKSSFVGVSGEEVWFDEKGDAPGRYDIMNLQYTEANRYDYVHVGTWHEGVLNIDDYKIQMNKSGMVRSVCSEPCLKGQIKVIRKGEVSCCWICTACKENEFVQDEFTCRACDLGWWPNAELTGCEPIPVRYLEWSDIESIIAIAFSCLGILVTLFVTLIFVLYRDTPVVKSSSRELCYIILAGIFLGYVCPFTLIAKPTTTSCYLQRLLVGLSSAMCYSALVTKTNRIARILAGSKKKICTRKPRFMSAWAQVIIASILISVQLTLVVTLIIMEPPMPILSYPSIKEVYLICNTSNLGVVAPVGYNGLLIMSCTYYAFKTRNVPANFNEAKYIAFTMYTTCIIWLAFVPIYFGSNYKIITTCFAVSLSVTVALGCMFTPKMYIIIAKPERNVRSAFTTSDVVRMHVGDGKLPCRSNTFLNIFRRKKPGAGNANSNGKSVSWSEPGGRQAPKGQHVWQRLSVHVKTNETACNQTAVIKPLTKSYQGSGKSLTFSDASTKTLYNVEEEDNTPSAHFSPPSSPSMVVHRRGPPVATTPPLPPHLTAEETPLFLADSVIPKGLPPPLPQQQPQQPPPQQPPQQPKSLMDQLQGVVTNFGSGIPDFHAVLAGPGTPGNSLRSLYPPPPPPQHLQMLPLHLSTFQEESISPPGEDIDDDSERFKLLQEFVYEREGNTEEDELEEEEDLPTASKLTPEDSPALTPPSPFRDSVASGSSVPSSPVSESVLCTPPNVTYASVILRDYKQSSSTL
Chain of rat Adrenergic Receptor, Alpha 2 (Adra2), Non-selective Binding, Adra2a (gene 25083) (P22909 whole entry, looked up): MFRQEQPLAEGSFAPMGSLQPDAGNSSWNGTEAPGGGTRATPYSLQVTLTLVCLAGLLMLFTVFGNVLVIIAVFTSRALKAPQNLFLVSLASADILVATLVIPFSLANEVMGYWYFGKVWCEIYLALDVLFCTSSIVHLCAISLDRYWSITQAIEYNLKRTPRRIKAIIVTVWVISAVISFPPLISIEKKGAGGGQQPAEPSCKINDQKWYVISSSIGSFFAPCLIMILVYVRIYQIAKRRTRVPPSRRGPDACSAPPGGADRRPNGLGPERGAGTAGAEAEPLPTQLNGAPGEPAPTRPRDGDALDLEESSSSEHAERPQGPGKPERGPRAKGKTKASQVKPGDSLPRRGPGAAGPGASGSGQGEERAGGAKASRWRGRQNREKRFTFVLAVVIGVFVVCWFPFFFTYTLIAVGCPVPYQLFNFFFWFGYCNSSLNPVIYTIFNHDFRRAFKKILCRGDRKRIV
Chain of rat Gamma-Aminobutyric Acid Type B Receptor (GABBR), Gabbr1 (gene 81657) (Q9Z0U4 whole entry, looked up): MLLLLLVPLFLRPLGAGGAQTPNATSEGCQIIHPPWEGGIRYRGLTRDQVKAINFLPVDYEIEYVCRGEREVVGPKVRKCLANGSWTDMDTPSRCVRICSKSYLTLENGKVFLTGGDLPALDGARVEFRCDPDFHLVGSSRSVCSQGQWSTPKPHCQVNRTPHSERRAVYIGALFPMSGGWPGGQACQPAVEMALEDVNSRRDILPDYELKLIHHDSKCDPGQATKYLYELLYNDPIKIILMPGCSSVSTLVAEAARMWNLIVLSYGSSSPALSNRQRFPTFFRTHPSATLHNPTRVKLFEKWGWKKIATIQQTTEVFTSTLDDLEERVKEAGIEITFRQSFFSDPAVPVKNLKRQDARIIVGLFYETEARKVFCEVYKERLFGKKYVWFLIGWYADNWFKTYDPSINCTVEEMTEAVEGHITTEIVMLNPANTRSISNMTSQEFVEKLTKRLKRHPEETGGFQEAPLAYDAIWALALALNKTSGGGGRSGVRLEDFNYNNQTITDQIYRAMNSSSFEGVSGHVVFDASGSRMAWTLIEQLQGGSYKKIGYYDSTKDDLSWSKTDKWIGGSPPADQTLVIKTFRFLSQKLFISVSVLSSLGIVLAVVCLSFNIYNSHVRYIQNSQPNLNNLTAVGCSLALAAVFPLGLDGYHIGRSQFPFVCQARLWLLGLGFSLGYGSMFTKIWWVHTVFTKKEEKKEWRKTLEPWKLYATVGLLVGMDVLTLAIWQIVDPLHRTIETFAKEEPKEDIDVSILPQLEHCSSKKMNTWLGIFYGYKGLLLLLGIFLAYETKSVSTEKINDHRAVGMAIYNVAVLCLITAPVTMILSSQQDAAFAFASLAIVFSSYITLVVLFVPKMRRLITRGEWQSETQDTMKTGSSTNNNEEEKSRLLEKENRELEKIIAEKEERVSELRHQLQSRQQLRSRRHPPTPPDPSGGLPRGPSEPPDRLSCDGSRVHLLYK
Chain of Adra2b (gene 24174) (P19328 whole entry, looked up): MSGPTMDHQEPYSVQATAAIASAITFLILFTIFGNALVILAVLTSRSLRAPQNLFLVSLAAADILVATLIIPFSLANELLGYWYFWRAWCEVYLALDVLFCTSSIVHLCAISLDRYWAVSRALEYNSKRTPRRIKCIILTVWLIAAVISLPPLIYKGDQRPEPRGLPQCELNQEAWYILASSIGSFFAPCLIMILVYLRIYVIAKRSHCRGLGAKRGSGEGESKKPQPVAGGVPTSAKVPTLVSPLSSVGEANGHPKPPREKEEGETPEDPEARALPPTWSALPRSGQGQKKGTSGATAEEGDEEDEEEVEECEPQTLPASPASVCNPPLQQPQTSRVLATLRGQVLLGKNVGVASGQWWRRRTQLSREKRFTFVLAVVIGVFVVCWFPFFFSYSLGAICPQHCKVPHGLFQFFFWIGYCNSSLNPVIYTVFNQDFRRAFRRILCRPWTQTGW

For the first experiment, the target named is rat Adrenergic Receptor, Alpha 2 (Adra2), Non-selective Binding, Adra2a (gene 25083) (UniProt P22909). Briefly: NVS_GPCR_rAdra2_NonSelective: NovaScreen (NVS) G Protein-Coupled Receptor Assay for rat Adrenergic Receptor, Alpha 2 (Adra2), Non-selective Binding (AID 2283299). In short, it runs like this:
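Rat cortical membranes, radioligand competitive displacement read by filter-based scintillation counting 1.25 hours after dosing. Primary screen in duplicate at 25 uM; actives followed up in concentration series.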
For the compound `CCOC(=O)[C@]1(c2ccccc2)Oc2ccccc2[C@@H]1N`, the AC50 is 3.76 µM (active).

For `CCC[CH2][Sn]([Cl])([CH2]CCC)[CH2]CCC`, the concentration at half-maximal activity (AC50) is 2.98 µM (active).

For `[Cl-].[Cl-].[Hg+2]`, the AC50 is 6.48 µM (active).

The next experiment concerns the target rat Gamma-Aminobutyric Acid Type B Receptor (GABBR), Gabbr1 (gene 81657) (UniProt Q9Z0U4). Put plainly: NVS_GPCR_rGABBR: NovaScreen (NVS) G Protein-Coupled Receptor Assay for rat Gamma-Aminobutyric Acid Type B Receptor (GABBR) (AID 2283301). The essentials:
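Radioligand displacement on rat cortical membranes, 1 h, filter-based scintillation counting. Primary screen at 25 uM in duplicate; compounds passing threshold re-tested in concentration-response up to 50 uM; loss of binding fitted against DMSO.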
As for `C[N+](C)(C)CC1CO1` (centres undefined), the call was inactive.

On to `ClCCOCCCl`, for which the compound was called inactive.

On to `CC(C)(O)c1cnn2c(-c3ccc(F)c(-c4c(F)cccc4C#N)c3)cnc2n1`, for which the call was inactive.

In the case of `[Cl-].[Cl-].[Hg+2]`, the half-maximal activity concentration (AC50) is 18.4 µM (active).

The target of another experiment is rat Histamine Receptor (H3), Hrh3 (gene 85268) (UniProt Q9QYN8). Put plainly: NVS_GPCR_rH3: NovaScreen (NVS) G Protein-Coupled Receptor Assay for rat Histamine Receptor (H3) (AID 2283303). In short, it runs like this: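 Rat forebrain membranes incubated 1 h with compound; radioligand displacement measured by filter-based scintillation counting. Single-concentration duplicates at 25 µM, then concentration-response up to 50 µM, relative to DMSO.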
Chain of rat Histamine Receptor (H3), Hrh3 (gene 85268) (Q9QYN8 whole entry, looked up): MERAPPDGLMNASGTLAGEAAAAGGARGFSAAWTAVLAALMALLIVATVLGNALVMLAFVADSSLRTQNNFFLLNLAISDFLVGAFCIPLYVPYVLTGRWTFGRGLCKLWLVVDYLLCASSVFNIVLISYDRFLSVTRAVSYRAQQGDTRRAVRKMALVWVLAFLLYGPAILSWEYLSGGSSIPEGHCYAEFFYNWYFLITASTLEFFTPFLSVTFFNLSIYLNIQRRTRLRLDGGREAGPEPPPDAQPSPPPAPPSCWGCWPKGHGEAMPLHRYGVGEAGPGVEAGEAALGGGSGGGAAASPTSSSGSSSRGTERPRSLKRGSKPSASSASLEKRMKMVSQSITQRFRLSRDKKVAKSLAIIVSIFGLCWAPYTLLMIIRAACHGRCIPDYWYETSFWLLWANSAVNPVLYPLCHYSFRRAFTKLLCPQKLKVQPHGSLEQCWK
For `O=C(Oc1ccc(Br)cc1)N1CCN2CCC1CC2`, the concentration at half-maximal activity (AC50) was 0.851 µM (active).

Take `CCOC(=O)[C@]1(c2ccccc2)Oc2ccccc2[C@@H]1N`: the AC50 is 10.2 µM (active).

In the case of `CCC[CH2][Sn]([Cl])([CH2]CCC)[CH2]CCC`, the AC50 is 15.2 µM (active).

Take `CCCCCCCCn1sccc1=O`: the concentration at half-maximal activity (AC50) was 10.6 µM (active).

`CC(C)(C)OOC(=O)c1ccccc1`: the compound was classed as inactive.

Take `[Cl-].[Cl-].[Hg+2]`: the AC50 was 24.6 µM (active).

Another experiment deals with Metabotropic glutamate receptor 1 (Rattus norvegicus) (UniProt P23385). Briefly: NVS_GPCR_rmMGluR1: NovaScreen (NVS) G Protein-Coupled Receptor Assay for rat Glutamate Metabotropic Receptor 1 (MGluR1) (AID 2283305). The essentials:
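Rat cerebellum membrane preparation, radioligand displacement binding read by filter-based scintillation counting 1 hour after dosing. Initial duplicate single-point screen at 25 uM, then concentration-response up to 50 uM; loss of signal versus DMSO baseline scored.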
For `CCC[CH2][Sn]([Cl])([CH2]CCC)[CH2]CCC`, the half-maximal activity concentration (AC50) was 2.5 µM (active).

Turning to `CCCCCCCCn1sccc1=O`, the half-maximal activity concentration (AC50) was 21.2 µM (active).

For `O=[N+]([O-])C(Br)(CO)CO`, the concentration at half-maximal activity (AC50) was 40.5 µM (active).

Take `[Cl-].[Cl-].[Hg+2]`: the AC50 was 14 µM (active).

Another experiment has as its target Adra2b (gene 24174) (UniProt P19328). Briefly: NVS_GPCR_rmAdra2B: NovaScreen (NVS) G Protein-Coupled Receptor Assay for hybird cells Adrenergic, Alpha 2B Receptor (Adra2B) (AID 2283306). In short, it runs like this: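 Radioligand filter-binding assay on membrane proteins from neuroglioma/blastoma hybrid cells (rodent), 1 h after dosing; scintillation counting, loss of signal vs DMSO. Primary screen in duplicate at 25 uM, actives then run in concentration series.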
For `O=C(Oc1ccc(Br)cc1)N1CCN2CCC1CC2`, the compound was classed as inactive.

For `C[C@]12C=CC3=C4CCC(=O)C=C4CC[C@H]3[C@@H]1CC[C@@H]2O`, the AC50 is 20.7 µM (active).

Turning to `CCOC(=O)[C@]1(c2ccccc2)Oc2ccccc2[C@@H]1N`, the AC50 was 1.76 µM (active).

Turning to `CCC[CH2][Sn]([Cl])([CH2]CCC)[CH2]CCC`, the compound was classed as inactive.

With `CC(C)(C)C(O)(CCc1ccc(Cl)cc1)Cn1cncn1` (centres undefined), the outcome was inactive.

On to `CCCCCCCCn1sccc1=O`, for which the AC50 was 26 µM (active).

As for `[Cl-].[Cl-].[Hg+2]`, the AC50 is 6.72 µM (active).

The target in another experiment is rat Glutamate Metabotropic Receptor 5 (MGluR5), Grm5 (gene 24418) (UniProt P31424). Briefly: NVS_GPCR_rmMGluR5: NovaScreen (NVS) G Protein-Coupled Receptor Assay for rat Glutamate Metabotropic Receptor 5 (MGluR5) (AID 2283307). In short, it runs like this:
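Rat whole-brain membrane preparation; filter-based radioligand binding read by scintillation counting, 1.5 h after dosing. Single-point screen at 25 uM in duplicate; hits over threshold (e.g. 30% inhibition) retested in concentration-response up to 50 uM; loss of signal vs DMSO.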
Regarding `Cn1cc(-c2ccccc2)c(=O)c(-c2cccc(C(F)(F)F)c2)c1`, the compound was called inactive.

For the compound `CCC[CH2][Sn]([Cl])([CH2]CCC)[CH2]CCC`, the AC50 is 25 µM (active).

With `CCN(CC)CCO`, the call was inactive.

The target of the next experiment is rat Neurokinin-1 Receptor (NK1), Tacr1 (gene 24807) (UniProt P14600). Briefly: NVS_GPCR_rNK1: NovaScreen (NVS) G Protein-Coupled Receptor Assay for rat Neurokinin-1 Receptor (NK1) (AID 2283309). The essentials: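 Rat submaxillary gland membranes; radioligand displacement read by filter-based scintillation counting after 1 h. Primary screen in duplicate at 25 uM; actives retested in concentration series; loss of binding fitted versus DMSO.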
Chain of rat Neurokinin-1 Receptor (NK1), Tacr1 (gene 24807) (P14600 whole entry, looked up): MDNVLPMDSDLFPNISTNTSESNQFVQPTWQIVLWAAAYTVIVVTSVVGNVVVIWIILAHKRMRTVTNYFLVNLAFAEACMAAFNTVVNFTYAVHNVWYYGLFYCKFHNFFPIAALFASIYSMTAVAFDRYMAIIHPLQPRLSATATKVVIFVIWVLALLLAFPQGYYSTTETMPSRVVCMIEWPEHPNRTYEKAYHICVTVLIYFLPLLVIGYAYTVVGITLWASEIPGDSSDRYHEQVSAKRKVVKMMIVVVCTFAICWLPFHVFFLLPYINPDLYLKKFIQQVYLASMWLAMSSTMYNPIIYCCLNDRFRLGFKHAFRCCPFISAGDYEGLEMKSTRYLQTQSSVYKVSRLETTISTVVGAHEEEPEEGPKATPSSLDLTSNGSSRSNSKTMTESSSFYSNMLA
With `C[C@]12C=CC3=C4CCC(=O)C=C4CC[C@H]3[C@@H]1CC[C@@H]2O`, the AC50 was 25 µM (active).

Consider `CC(C)(C)C(O)(CCc1ccc(Cl)cc1)Cn1cncn1` (centres undefined), for which the concentration at half-maximal activity (AC50) is 12.9 µM (active).

As to `CC(C)(C)OOC(=O)c1ccccc1`, the compound was called inactive.

Turning to `O=C(N[C@H](c1ccccc1)[C@@H]1CN2CCC1CC2)c1c(Cl)ccc(C(F)(F)F)c1Cl`, the AC50 was 37.5 µM (active).

For `Clc1ccc(C(c2ccc(Cl)cc2)C(Cl)(Cl)Cl)cc1`, the result was inactive.

Turning to `[Cl-].[Cl-].[Hg+2]`, the concentration at half-maximal activity (AC50) was 14.2 µM (active).

In another experiment the target is rat Neurokinin-3 Receptor (NK3), Tacr3 (gene 24808) (UniProt P16177). Put plainly: NVS_GPCR_rNK3: NovaScreen (NVS) G Protein-Coupled Receptor Assay for rat Neurokinin-3 Receptor (NK3) (AID 2283310). In short, it runs like this: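 Rat cortical membranes; radioligand binding with filtration and scintillation counting, 2 h after dosing. Primary screen in duplicate at 25 uM, then concentration-response up to 50 uM; loss of binding signal relative to DMSO.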
Chain of rat Neurokinin-3 Receptor (NK3), Tacr3 (gene 24808) (P16177 whole entry, looked up): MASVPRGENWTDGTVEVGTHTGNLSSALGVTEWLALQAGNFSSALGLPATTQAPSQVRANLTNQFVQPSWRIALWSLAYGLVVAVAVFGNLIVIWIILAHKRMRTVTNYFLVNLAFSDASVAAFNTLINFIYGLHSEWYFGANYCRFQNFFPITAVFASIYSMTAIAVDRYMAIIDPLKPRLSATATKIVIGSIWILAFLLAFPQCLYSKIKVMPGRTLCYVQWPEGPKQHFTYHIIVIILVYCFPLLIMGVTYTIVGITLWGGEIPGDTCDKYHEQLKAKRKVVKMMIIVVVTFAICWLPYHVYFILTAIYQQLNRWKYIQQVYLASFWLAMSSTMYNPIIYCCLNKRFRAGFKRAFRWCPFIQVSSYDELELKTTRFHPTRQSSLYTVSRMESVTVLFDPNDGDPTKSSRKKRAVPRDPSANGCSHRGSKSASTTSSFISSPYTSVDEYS
Turning to `CCC[CH2][Sn]([Cl])([CH2]CCC)[CH2]CCC`, the AC50 was 1.43 µM (active).

Regarding `N#CC(Br)Br`, the result was inactive.

For `CCCCCCCCn1sccc1=O`, the compound was classed as inactive.

For the compound `O=C(N[C@H](c1ccccc1)[C@@H]1CN2CCC1CC2)c1c(Cl)ccc(C(F)(F)F)c1Cl`, the AC50 was 28.9 µM (active).

In the case of `[Cl-].[Cl-].[Hg+2]`, the AC50 was 12.9 µM (active).

A further experiment concerns the target rat Opioid Receptor, Non-selective Sodium (Na+) Binding, Oprm1 (gene 25601) (UniProt P33535). Put plainly: NVS_GPCR_rOpiate_NonSelectiveNa: NovaScreen (NVS) G Protein-Coupled Receptor Assay for rat Opioid Receptor, Non-selective Sodium (Na+) Binding (AID 2283311). The essentials:
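Rat forebrain membranes, radioligand displacement with filter scintillation counting, 1.5 h incubation. Screened in duplicate at 25 µM; hits then run in concentration-response up to 50 µM; loss of binding fitted versus DMSO.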
With `CCOC(=O)[C@]1(c2ccccc2)Oc2ccccc2[C@@H]1N`, the AC50 is 21.3 µM (active).

On to `CCC[CH2][Sn]([Cl])([CH2]CCC)[CH2]CCC`, for which the AC50 was 8.92 µM (active).

For `CCCCCCCCn1sccc1=O`, the concentration at half-maximal activity (AC50) was 32.5 µM (active).

For the compound `O=C(N[C@H](c1ccccc1)[C@@H]1CN2CCC1CC2)c1c(Cl)ccc(C(F)(F)F)c1Cl`, the half-maximal activity concentration (AC50) was 37.5 µM (active).

As for `O=[N+]([O-])C(Br)(CO)CO`, the concentration at half-maximal activity (AC50) is 11 µM (active).

For `[Cl-].[Cl-].[Hg+2]`, the concentration at half-maximal activity (AC50) is 16.7 µM (active).

The target of the next experiment is rat Somatostatin Receptor (SST), Sstr1 (gene 25033) (UniProt P28646). Briefly: NVS_GPCR_rSST: NovaScreen (NVS) G Protein-Coupled Receptor Assay for rat Somatostatin Receptor (SST) (AID 2283314). In short, it runs like this: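 Rat forebrain membranes; radioligand displacement read by filter-based scintillation counting 1 h after dosing. Primary screen in duplicate at 25 uM. Actives (e.g., 30% inhibition) were rerun as concentration-response to 50 uM max and fitted against DMSO.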
Chain of rat Somatostatin Receptor (SST), Sstr1 (gene 25033) (P28646 whole entry, looked up): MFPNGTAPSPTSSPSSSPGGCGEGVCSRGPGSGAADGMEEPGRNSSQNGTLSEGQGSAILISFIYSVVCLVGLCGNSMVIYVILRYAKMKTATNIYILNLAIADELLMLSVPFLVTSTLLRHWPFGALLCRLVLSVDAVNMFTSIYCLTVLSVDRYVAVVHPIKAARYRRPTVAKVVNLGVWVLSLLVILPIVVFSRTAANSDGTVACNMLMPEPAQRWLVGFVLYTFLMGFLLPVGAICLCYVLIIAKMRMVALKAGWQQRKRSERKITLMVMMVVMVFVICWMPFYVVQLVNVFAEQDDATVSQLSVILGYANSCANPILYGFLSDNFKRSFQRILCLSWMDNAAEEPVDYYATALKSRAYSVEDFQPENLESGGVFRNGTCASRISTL
On to `CCCCCCCCOC(=O)c1ccc(C(=O)OCCCCCCCC)c(C(=O)OCCCCCCCC)c1`, for which the AC50 was 0.326 µM (active).

For the compound `O=C(O)C1C2CCC(O2)C1C(=O)O` (centres undefined), the concentration at half-maximal activity (AC50) was 3.96 µM (active).

On to `CCC[CH2][Sn]([Cl])([CH2]CCC)[CH2]CCC`, for which the compound was called inactive.

As for `CS(=O)(=O)NC(=O)c1cc(Oc2ccc(C(F)(F)F)cc2Cl)ccc1[N+](=O)[O-]`, the half-maximal activity concentration (AC50) was 1.38 µM (active).

In the next experiment the target is Voltage-dependent N-type calcium channel subunit alpha-1B (Rattus norvegicus) (UniProt Q02294). Briefly: NVS_IC_rCaChN: NovaScreen (NVS) Ion Channel Assay for rat Calcium Channel, Type N (CaChN) (AID 2283317).
With `ClC1=C(Cl)C2(Cl)C3C(Cl)C=CC3C1(Cl)C2(Cl)Cl` (centres undefined), the outcome was inactive.

As for `CCC[CH2][Sn]([Cl])([CH2]CCC)[CH2]CCC`, the result was inactive.

As to `CS(=O)(=O)NC(=O)c1cc(Oc2ccc(C(F)(F)F)cc2Cl)ccc1[N+](=O)[O-]`, the result was inactive.

With `CCOc1cccc(C2(N3CCN(c4ccccc4)CC3)CCC(C)CC2)c1` (centres undefined), the result was inactive.

Another experiment addresses rat Opioid Receptor, Non-selective Binding, Oprm1 (gene 25601) (UniProt P33535). Put plainly: NVS_GPCR_rOpiate_NonSelective: NovaScreen (NVS) G Protein-Coupled Receptor Assay for rat Opioid Receptor, Non-selective Binding (AID 2283318). The essentials: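 Rat forebrain membranes, cell-free radioligand binding with filter-based scintillation counting, read 1.5 h after dosing. Primary screen in duplicate at 25 uM; actives retested in concentration series. Loss of signal versus DMSO baseline scored.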
Turning to `COP(=S)(OC)SCN1C(=O)c2ccccc2C1=O`, the half-maximal activity concentration (AC50) is 31.8 µM (active).

Consider `CCOC(=O)[C@]1(c2ccccc2)Oc2ccccc2[C@@H]1N`, for which the half-maximal activity concentration (AC50) is 7.52 µM (active).

On to `CCC[CH2][Sn]([Cl])([CH2]CCC)[CH2]CCC`, for which the AC50 was 3.98 µM (active).

Regarding `O=C(N[C@H](c1ccccc1)[C@@H]1CN2CCC1CC2)c1c(Cl)ccc(C(F)(F)F)c1Cl`, the concentration at half-maximal activity (AC50) was 9.3 µM (active).

Take `CCCCC(CC)COC(=O)c1ccc(C(=O)OCC(CC)CCCC)c(C(=O)OCC(CC)CCCC)c1` (centres undefined): the compound was classed as inactive.

Turning to `O=[N+]([O-])C(Br)(CO)CO`, the half-maximal activity concentration (AC50) is 16 µM (active).

With `[Cl-].[Cl-].[Hg+2]`, the half-maximal activity concentration (AC50) is 13.6 µM (active).

The subject of a further experiment is NCBI gene 24521. Put plainly: NVS_IC_rKATPCh: NovaScreen (NVS) Ion Channel Assay for rat Potassium Channel, ATP-Sensitive (KATPCh) (AID 2283319). In short, it runs like this:
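Rat cortical membranes; radioligand binding at ATP-sensitive K channel site, filter-based scintillation counting 2 h after dosing. Single-point duplicate screen at 25 uM, hits rerun in concentration-response up to 50 uM; loss of signal versus DMSO.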
As to `Clc1ccc(C(c2ccc(Cl)cc2)C(Cl)Cl)cc1`, the outcome was inactive.

For the compound `O=C(Oc1ccc(Br)cc1)N1CCN2CCC1CC2`, the compound was classed as inactive.

Regarding `Cc1ccc([N+](=O)[O-])cc1`, the half-maximal activity concentration (AC50) is 4.96 µM (active).

Take `O=[N+]([O-])c1ccc(Oc2ccc(Cl)cc2Cl)cc1`: the compound was called inactive.

As for `[Cl-].[Cl-].[Hg+2]`, the AC50 is 27.6 µM (active).
